Columns and labels:
Details in all cases: concentration: 1 μM, replicates: in singlicate; n = 1
[1] = tested on: BTK
[2] = tested on: BUB1
[3] = tested on: CAMK1B
[4] = tested on: CAMK1D
[5] = tested on: CAMK1G
[6] = tested on: CAMK1
[7] = tested on: CAMK2A
[8] = tested on: CAMK2B
[9] = tested on: CAMK2D
[10] = tested on: CAMK2G
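Further: KINOMEscan kinase panel screen.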

SMILES	%Inh [1] [%]	%Inh [2] [%]	%Inh [3] [%]	%Inh [4] [%]	%Inh [5] [%]	%Inh [6] [%]	%Inh [7] [%]	%Inh [8] [%]	%Inh [9] [%]	%Inh [10] [%]
COc1ccc2cc(-c3nc(-c4ccccc4C(C)C)[nH]c3-c3ccncc3)ccc2c1 [SB-660566]	0	89	31	7	0	7	0	0	2	4
COc1ccc(Nc2nccc(N3CCC(NC(=O)C(C)c4ccc(Cl)cc4)C3)n2)cc1 (centres unmarked) [GSK1379735]	0	17	5	14	0	9	14	25	1	15
CNc1nc(-c2ccc3c(N)n[nH]c3c2)cc(N2C[C@@H](C(=O)NC3CCCCC3)OC[C@H]2C)n1 [GSK2375584]	7	36	0	20	0	19	0	0	15	34
Fc1ccc(-c2nc[nH]c2-c2ccncc2)cc1 [SB-217360]	0	84	0	10	0	0	0	0	0	0
CSc1ccc(-c2nc3n(c2-c2ccncc2)CCC3)cc1 [SKF-105561]	0	90	0	15	0	0	0	0	0	0
CC(C)c1ccc(O)cc1Nc1ccnc2ccc(C(F)(F)F)cc12 [GW482059]	0	13	27	0	0	0	0	0	0	1
O=c1cc(N2CCOCC2)nc2n(Cc3cccc(Cl)c3Cl)c3ccccc3n12 [GSK2299009]	0	0	34	36	13	43	0	0	21	33
Fc1ccc(-c2nn3cccc(F)c3c2-c2ccncc2)cc1 [GW475620]	0	53	39	10	40	6	0	0	6	14
NS(=O)(=O)c1cccc(N/C=C2\C(=O)Nc3ccc(S(=O)(=O)Cc4c(Cl)cccc4Cl)cc32)c1 [GSK398099]	0	34	23	17	26	27	0	0	26	16
CCc1ccc(-c2ccc3c(c2)-c2n[nH]cc2S(=O)(=O)N3C)cc1	0	0	0	0	0	0	0	0	21	5
O=C(Nc1n[nH]c2nc(-c3cccs3)c(Br)cc12)C1CC1 [SB-735297]	0	0	0	0	0	0	100	100	10	11
COC(=O)c1cccc(NC(=O)NC2CCN(c3ccnc(Nc4ccc(OC)cc4)n3)C2)c1 (centres unmarked) [GSK1379746]	2	75	4	3	0	0	100	100	0	0
COc1cccc(CNC(=O)NC2CCN(c3ccnc(Nc4ccc(F)cc4)n3)C2)c1 (centres unmarked) [GSK1379723]	0	27	23	14	0	14	0	0	0	82
Nc1cccc(-c2ccc3c(N)n[nH]c3c2)n1 [GSK2192730]	0	0	0	30	9	29	0	0	20	31
O=C1NC(=O)C(c2ccc(Cl)cc2)=C1Nc1cccc(Cl)c1 [SB-317651]	0	0	3	4	0	0	0	0	0	0
CN1c2ccc(-c3ccc(C(N)=O)cc3)cc2-c2[nH]ncc2S1(=O)=O	0	0	32	10	0	27	11	7	18	2
Cc1cccc2c(-c3ccncn3)c(-c3ccc(F)cc3)nn12 [GW515532]	0	65	9	0	0	5	0	0	0	0
c1ccc(-c2ccnc3[nH]ccc23)cc1 [SB-693578]	0	58	11	9	15	14	0	15	31	21
Cc1ccc(-c2nc(Nc3ccncc3)c3ccccc3n2)s1 [GSK189015]	0	34	27	12	2	15	0	0	12	24
COC(=O)C(NC(=O)NC1CCN(c2ccnc(Nc3ccc(F)cc3)n2)C1)c1ccccc1 (centres unmarked) [GSK1379712]	18	37	35	5	0	9	0	0	11	19
COc1ccc(CSc2nnc(-c3ccc4nccn4c3)o2)cc1C(F)(F)F	15	0	8	0	22	5	2	32	11	16
FC(F)(F)c1ccccc1-c1cc(-c2c[nH]nc2-c2ccccn2)ccn1 [GW679396]	0	0	29	12	8	21	0	0	9	29
Cc1ccccc1Cn1ccn2c(=O)cc(N3CCOCC3)nc12 [GSK2269905]	0	0	0	0	3	2	0	0	20	47

SMILES	%Inh [1] [%]	%Inh [2] [%]	%Inh [3] [%]	%Inh [4] [%]	%Inh [5] [%]	%Inh [6] [%]	%Inh [7] [%]	%Inh [8] [%]	%Inh [9] [%]	%Inh [10] [%]
CC(=O)c1c(C)c2cnc(Nc3ccn(C)n3)nc2n(C2CCCC2)c1=O	0	2	8	0	1	0	0	0	13	9
CC(=O)c1c(C)c2cnc(Nc3ccc(N4CCNCC4)cn3)nc2n(C2CCCC2)c1=O	0	0	0	2	0	0	0	0	0	0
CNCc1ccc2nc(NC(=O)c3ccc(C(C)(C)C)cc3)cn2c1	32	26	33	1	0	1	4	2	1	12
O=C(Nc1n[nH]c2nc(-c3ccco3)c(Br)cc12)C1CCN(Cc2ccccc2)C1.O=C(O)[C@H](O)[C@@H](O)C(=O)O (centres unmarked) [SB-742034]	0	0	0	22	10	29	30	20	7	17
Cn1cnc2c(N)ncnc21 [SKF-97623]	0	22	41	0	0	0	0	0	0	0
Cn1cncc1-c1cc2c(Nc3ccc(OCc4ccccc4)cc3)ncnc2cn1 [GW281179]	0	34	25	14	0	20	0	0	12	36
COc1cccc(C2=C(Nc3cc(Cl)c(O)c(Cl)c3)C(=O)NC2=O)c1 [SB-390767]	0	2	0	16	0	4	0	0	0	0
Nc1nccc(-c2c(-c3ccc(F)cc3)ncn2C2CCN(Cc3ccccc3)CC2)n1 [SB-219980]	0	38	56	0	0	12	0	0	0	0
CCn1c(-c2ccccc2)nc2cnccc21 [SB-733416]	0	2	44	8	0	0	0	0	0	0
COc1ccc(-c2coc3ccc(-c4nnc(C)o4)cc23)cc1	0	0	0	13	5	0	0	0	5	0
Cc1ccc(NC(=O)Nc2ccc(Cl)cc2)cc1-c1ccc(C(=O)Nc2ccncc2)cc1 [GSK1398472]	0	43	34	13	0	10	0	0	0	13
CNc1nc(-c2ccc3c(N)n[nH]c3c2)cc(N2C[C@@H](C(=O)Nc3ccccc3)CC[C@H]2C)n1 [GSK2298859]	0	22	6	25	6	28	87	82	21	21
Fc1ccc(-c2nc3n(c2-c2ccncc2)CCS3)cc1 [GI98581]	0	53	31	1	0	0	0	0	3	14
COc1ccc(Nc2nccc(N3CCC(NC(=O)C(C)c4ccc(Cl)cc4)CC3)n2)cc1 (centres unmarked) [GSK1379812]	0	6	32	23	13	25	0	0	14	36
COc1ccc(CSc2nnc(-c3ccc4ncsc4c3)o2)cc1C(F)(F)F	0	0	0	23	2	1	0	0	0	0
CS(=O)(=O)Cc1ccc(Nc2nccc(-c3c(-c4cccc(NC(=O)C5CCCCC5)c4)nn4ncccc34)n2)cc1 [GSK350559]	0	98.7	0	0	0	0	15	8	0	0
Cc1c(Cn2c3ccccc3n3c(=O)cc(N4CCOCC4)nc23)cccc1C(F)(F)F [GSK2306394]	0	3	13	20	0	5	0	0	9	7
Cc1nccc(-c2c(-c3ccc(F)cc3)ncn2CCCN2CCOCC2)n1.Cl [SB-282975]	6	0	0	0	0	0	0	0	7	0
COc1cc2ncnc(Nc3cccc(Br)c3)c2cc1OC.Cl [GI230329]	30	96.5	0	18	0	23	0	0	0	32
COc1ccc(Nc2nccc(-c3ccc(NC(=O)c4cc5cc(F)ccc5[nH]4)cc3)n2)cc1 [GSK1229496]	0	29	26	0	6	0	0	0	3	34
CNc1cc(-c2ccc3c(N)n[nH]c3c2)nc(N)n1 [GSK2224810]	0	53	8	23	0	24	0	13	7	21
CCCCc1nn2ncccc2c1-c1ccnc(NC2CC2)n1 [GW684374]	0	91.3	12	5	9	9	0	0	12	7
Cn1cncc1C(=O)NC1CCN(c2ccnc(Nc3ccc(F)cc3)n2)C1 (centres unmarked) [GSK1379717]	0	32	0	22	12	16	0	0	24	32

SMILES	%Inh [1] [%]	%Inh [2] [%]	%Inh [3] [%]	%Inh [4] [%]	%Inh [5] [%]	%Inh [6] [%]	%Inh [7] [%]	%Inh [8] [%]	%Inh [9] [%]	%Inh [10] [%]
Cc1ccccc1-c1cc(-c2c[nH]nc2-c2ccccn2)ccn1 [GW680061]	3	35	0	16	0	9	0	0	0	11
Cc1c(Cn2c(C)c(C)n3c(=O)cc(N4CCOCC4)nc23)cccc1C(F)(F)F [GSK2328680]	0	2	0	5	2	7	0	0	0	15
CC(C)c1cc(-c2ccc3c(N)n[nH]c3c2)nc(N)n1 [GSK2250882]	0	60	0	23	6	21	0	0	8	23
COc1ccc(CSc2nnc(-c3ccc4c(c3)CCO4)o2)cc1	0	0	0	0	9	0	0	0	0	0
Cc1ccc(NC(=O)Nc2ccc(Cl)c(C(F)(F)F)c2)cc1-c1ccc(C(=O)Nc2ccncc2)cc1 [GSK1398470]	0	9	2	15	12	17	0	4	13	25
Cc1cnc(N)c(/C=C/c2cncc(C(=O)NCCc3ccc(Cl)cc3Cl)c2)c1.Cl [GSK190937]	1	9	0	10	7	12	0	0	6	27
CNC(=O)c1ccc(C)c(-n2c(C)cc(OCc3ccc(F)cc3F)c(Br)c2=O)c1	0	0	0	0	0	0	0	0	0	0
COC(=O)C(Cc1ccccc1)NC(=O)NC1CCN(c2ccnc(Nc3ccc(F)cc3)n2)C1 (centres unmarked) [GSK1379714]	30	32	34	4	9	2	0	0	8	24
O=C1NC(=O)C(c2ccc(Cl)cc2)=C1Nc1ccc(O)cc1 [SB-340867]	0	0	0	99.8	0	100	0	0	0	6
Cc1ccc(NC(=O)Nc2ccccc2F)cc1-c1ccc(C(=O)Nc2ccncc2)cc1 [GSK1398477]	0	0	59	33	16	29	0	0	14	37
CC(=O)c1cccc(NC(=O)NC2CCN(c3ccnc(Nc4ccc(F)cc4)n3)C2)c1 (centres unmarked) [GSK1379710]	0	33	39	16	7	20	0	0	4	32
COc1cccc(NC(=O)Nc2ccc(C)c(-c3ccc(C(=O)Nc4ccncc4)cc3)c2)c1 [GSK1398474]	0	0	0	25	0	21	0	2	11	22
Cc1ccc(NC(=O)Nc2ccccc2)cc1-c1ccc(C(=O)Nc2ccncc2)cc1 [GSK1398471]	0	0	13	20	0	15	0	0	0	9
Cc1ccc(NC(=O)c2ccc(Cl)cc2)cc1-c1ccc(C(=O)Nc2ccncc2)cc1 [GSK1398467]	0	47	4	0	9	4	100	86	10	12
O=C(Nc1n[nH]c2nc(-c3cccs3)c(Br)cc12)C1CCCC1 [SB-743341]	26	0	0	16	0	18	9	12	2	0
COc1nccc(-c2c(-c3ccc(F)cc3)ncn2CCCN2CCOCC2)n1 [SB-282852]	33	0	29	0	0	0	0	0	0	0
COC(=O)c1cccc(NC(=O)NC2CCN(c3ccnc(Nc4ccc(F)cc4)n3)C2)c1 (centres unmarked) [GSK1379725]	0	0	16	0	0	0	0	0	0	0
CC[C@@H]1CO[C@H](C(=O)Nc2ccccc2)CN1c1cc(-c2ccc3c(N)n[nH]c3c2)nc(NC)n1 [GSK2376236]	0	0	29	19	13	7	0	0	21	6
O=c1cc(N2CCOCC2)nc2n(Cc3ccccc3F)ccn12 [GSK2297428]	0	0	0	16	5	15	0	0	7	15
Nc1ncnc2occ(-c3ccc4c(c3)CCN4C(=O)Cc3cc(F)ccc3F)c12 [GSK2645446]	0	0	0	8	9	6	0	0	14	20
CS(=O)(=O)CCNCc1nc(-c2ccc3ncnc(Nc4ccc5c(cnn5Cc5ccccc5)c4)c3c2)cs1.Cl.Cl [GW569716]	20	49	0	9	0	11	0	0	6	16
CCn1c(-c2c(N)noc2C)nc2cnccc21 [SB-737856]	0	20	0	0	0	0	0	0	0	0

— paper PMC5540273 (PLoS ONE, 2017)
